RXFP1 antagonist = blocks the human relaxin receptor RXFP1 | actives 0.59% (n = 350,000) | HEK293-RXFP1, relaxin-stimulated cAMP HTRF, 30 min; hits give low values | Q9HBX9 | activity change, negative = inhibition, % at 57.5 µM;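 active = activity change of -60% or lower, but not beyond a set lower limit; inconclusive = change between -60% and -40%, or beyond the set limit; inactive = change above -40%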; also: % is scaled to controls: 0 for no effect and ±100 for the full control effect
Target sequence (Q9HBX9 whole entry, looked up): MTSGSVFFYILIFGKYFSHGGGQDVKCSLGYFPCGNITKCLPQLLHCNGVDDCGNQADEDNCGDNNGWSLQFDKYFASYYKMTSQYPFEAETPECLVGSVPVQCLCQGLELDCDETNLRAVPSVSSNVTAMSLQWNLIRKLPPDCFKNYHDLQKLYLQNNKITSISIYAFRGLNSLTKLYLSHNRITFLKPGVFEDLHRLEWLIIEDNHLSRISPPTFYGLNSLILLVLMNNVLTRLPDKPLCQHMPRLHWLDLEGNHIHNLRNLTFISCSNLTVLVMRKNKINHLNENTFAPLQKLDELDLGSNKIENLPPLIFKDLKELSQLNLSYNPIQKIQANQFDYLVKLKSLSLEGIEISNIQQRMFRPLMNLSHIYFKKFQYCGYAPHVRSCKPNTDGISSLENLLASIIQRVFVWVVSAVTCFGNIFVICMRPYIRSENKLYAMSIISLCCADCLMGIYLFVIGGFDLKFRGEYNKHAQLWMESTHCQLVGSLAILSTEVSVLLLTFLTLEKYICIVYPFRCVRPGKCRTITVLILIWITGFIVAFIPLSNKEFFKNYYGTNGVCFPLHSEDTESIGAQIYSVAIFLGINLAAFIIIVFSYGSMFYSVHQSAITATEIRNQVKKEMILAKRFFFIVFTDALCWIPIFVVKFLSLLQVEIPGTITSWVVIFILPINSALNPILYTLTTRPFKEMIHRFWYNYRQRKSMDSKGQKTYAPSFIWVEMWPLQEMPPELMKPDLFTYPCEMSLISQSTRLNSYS
gsp agonist = agonists of gsp mutant (McCune-Albright syndrome). Potency, µM (highest dose often 76.9 µM), for inactives: top-dose activation (cAMP increase), usual class: activators. AID 624287. gsp mutant cells, cAMP HTRF, 30 min. actives 0.13% (n = 340,000); active = well fitted activation curve with a large enough effect; inconclusive = small, poorly fitted or top-dose-only effect, or another doubt; inactive = no such curve, though single readings can be large or run the other way; cell line not stated here;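 also: phosphodiesterase inhibitor Ro 20-1724 added with compounds to block cAMP breakdown; potency is read from the fitted curve at half-maximal effect; nearly all actives have a fitted effect of over 60% in size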
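Cells in DMEM/10% FBS with G418 were pretreated with compounds in DMSO plus […] (300 uM stock) for 30 min at 37C. cAMP was measured by HTRF (cAMP-d2 plus anti-cAMP antibody-K) after 30 min at room temperature.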
gsp antag = antagonists of gsp mutant (McCune-Albright syndrome). gsp-mutant cells, cAMP HTRF, 30 min. Potency, µM (series often up to 76.9 µM), inactives show top-dose activity change, negative = inhibition, hits mostly inhibitors. actives 0.4% (n = 340,000). AID 624288; calls by dose curve; cell line not stated here;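 also: intracellular cAMP measured with PDE inhibitor Ro 20-1724 present during compound exposure; potency is read from the fitted curve at half-maximal effect; % is scaled to controls: 0 for no effect and ±100 for the full control effect; nearly all actives have a fitted effect of over 65% in size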
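HTRF cAMP read-out (cAMP-d2 plus anti-cAMP antibody-K in lysis buffer, 30 min RT). Before lysis, cells are exposed to compounds with […] for 30 min at 37C in DPBS containing Ca/Mg, BSA and Tween 20.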
RXFP1 agonist = agonists of human relaxin receptor RXFP1; HEK293T-RXFP1 cAMP TR-FRET, 30 min; response scale: percent of porcine relaxin response, buffer zero; Q9HBX9; actives 0.3% (n = 370,000); Potency, µM (series often up to 57.5 µM), inactives show at the top dose activation, usual class: activators; AID 2676; active = well fitted activation curve with a large enough effect; inconclusive = small, poorly fitted or top-dose-only effect; also: potency is read from the fitted curve at half-maximal effect; % is scaled to controls: 0 for no effect and ±100 for the full control effect; nearly all actives have a fitted effect of over 60% in size
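HEK293 cells stably expressing RXFP1, treated 30 min at 37C with compounds plus PDE4 inhibitor Ro 20174; cAMP measured by HTRF TR-FRET. Normalized to buffer and 29 nM porcine relaxin; EC50 by Hill fit.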
pAkt inh = inhibitors of Akt phosphorylation; Neuro2A IGF-stimulated pAkt S473 HTRF, 20 min; hits give low values; activity change, % for hits at 50 µM; actives 0.32% (n = 360,000); in the data active = activity change below about -80%; inconclusive = mostly about -51% to -80%; also: % is scaled to controls: 0 for no effect and ±100 for the full control effect
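Single-point screen (50 µM final compound) in Neuro2A cells stimulated 20 min with 6 nM IGF at 37 deg C. After lysis, Ser473-phosphorylated Akt read by HTRF (ex 330 nm, em 615/665 nm) as the 665/615 ratio.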
TSHR antagonist = antagonists of human thyroid stimulating hormone receptor | activity change, negative = inhibition, % at 11.5 µM | actives 0.2% (n = 330,000) | TSHR-expressing cells, TSH-stimulated cAMP HTRF, 2 h; hits give low values | AID 504810 | P16473;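 active = activity change below a set negative limit, meaning inhibition stronger than a set level, cut at about -70% in these data; inconclusive = activity change between two set negative limits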; also: % is scaled to controls: 0 for no effect and ±100 for the full control effect
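Antagonism was scored as loss of TSH-driven cAMP in TSHR cells, stimulated with 4nM TSH (EC80) for 2 hours at 37 deg C and detected by homogeneous HTRF competition immunoassay.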
* hit, by the source's call; i = inactive; u = inconclusive; x = no result given; [ ] = another dose, or the depositor's remark. An excerpt weighted towards active compounds, which were near 1.3% of everything screened.

SMILES	RXFP1 antagonist	gsp agonist	gsp antag	RXFP1 agonist	pAkt inh	TSHR antagonist
CC12CC3CC(C)(C1)CC(C(=O)N1CCCC1)(C3)C2	-88*	-35%	0%	2%	i	6
Cc1cccc(CS(=O)(=O)c2ncc(Cl)c(C(=O)NCc3ccc4c(c3)OCO4)n2)c1	-87*	0%	-2%	0%	x	34
NC(=O)C1CCN(c2nc(-c3cccc4ccccc34)cs2)CC1	x	x	x	x	x	4
COc1ccc(Cn2nc(-c3ccccc3)c(N3CCCCC3)cc2=O)cc1	-12	-1%[15.4 µM]	2%	0%	i	17
CC12CCC(C(=O)N3CCCCC3)(CC1=O)C2(C)C (stereo unspecified)	8	-34%	5%	0%	i	8
Cc1cc(/C=C2\SC(=S)NC2=O)c(C)n1-c1ccc(O)cc1	u	-2%	32µM*	-2%	i	-48
COc1cc(OC)cc(C(=O)NCCOC23CC4CC(CC(C4)C2)C3)c1	-6	2.5µM*	-16%	1%	i	-13
C=CS(=O)(=O)c1ccc(Oc2ccc(S(=O)(=O)C=C)cc2)cc1	-29	5%	-3%	1%	i	-89*
Cc1c(NS(=O)(=O)c2cc(C(=O)NCc3ccco3)cc(Cl)c2Cl)c(=O)n(-c2ccccc2)n1C	0	-10%[15.4 µM]	u	2%	i	7
CC1(C)O[C@@H]2[C@H](O1)[C@@H](COS(=O)(=O)O)O[C@H]2n1cnc2c(N)ncnc21	x	x	x	16µM*	x	408
CCC(=O)NC(c1ccc(Cl)cc1Cl)c1ccc2cccnc2c1O (stereo unspecified)	-98*	10%	-9%	1%	i	-5
NC(=O)CC[C@@H]1NC(=O)[C@H](Cc2ccccc2)NC(=O)[C@H](Cc2ccc(O)cc2)NC(=O)CCSSC[C@@H](C(=O)N2CCC[C@H]2C(=O)N[C@@H](CCCN=C(N)N)C(=O)NCC(N)=O)NC(=O)[C@H](CC(N)=O)NC1=O	11	x	x	x	x	x
O=C(NCCCCc1ccccc1)c1nn(-c2ccccc2)nc1CO	-69*	x	x	0%	x	x
CC(c1ccco1)N(C(=O)CSc1ccc(Br)cc1)c1ccccn1 (stereo unspecified)	-4	-6%	35µM*	-1%	i	-20
Cc1ccc(C(C)C)c(OCc2nn(CC(=O)c3ccc(Cl)cc3)c3[n+]2CCCCC3)c1	-17	10%[15.4 µM]	5%	-1%	i	7
O=C(CNCc1cccnc1)Nc1cc(C(F)(F)F)ccc1N1CCOCC1	4	u	-10%	3%	i	-3
Cc1cccc(C(=O)NCc2nnc(SCC(=O)NC3CCCC3)n2C)c1	-21	-2%	9%	-2%	i	5
Cn1cc(C(=O)Nc2cccc(F)c2)cn1	-9	28%	6%	0%	-122%*	6
COc1cccc2sc(N(CCCN(C)C)C(=O)c3ccc(S(=O)(=O)N4CCCc5ccccc54)cc3)nc12	-88*	u	16%	-3%	i	4
COc1ccc(C(=O)Nc2ccc3nc(SCC(=O)N4CCCC4)sc3c2)cc1	-21	x	x	5%	x	x
OC1(c2ccc(OC(F)F)cc2)CSC(=Nc2cccnc2)N1Cc1ccco1 (stereo unspecified)	-31	-17%	32µM*	4%	i	-38
CCOC(=O)[C@]12CCCC=C1N(CCC1=CCCCC1)C(=O)[C@H](CC(=O)NCc1ccc(OC)c(OC)c1)C2	x	x	x	x	i	x
Cc1ccc(C2=CC(C)(c3ccc(C)cc3)Nc3nc(C(F)(F)F)nn32)cc1 (stereo unspecified)	-67*	6%[15.4 µM]	12%	0%	i	7
COc1ccc(C(=O)NCC(C)(c2ccccc2)c2ccccc2)cc1S(=O)(=O)N1CCOCC1	-8	32%	35µM*	x	i	x
COc1cccc(CN(C)C(=O)c2cc(COc3ccc4ncccc4c3)on2)c1	-8	-6%[15.4 µM]	35µM*	3%	i	-29
SMILES	RXFP1 antagonist	gsp agonist	gsp antag	RXFP1 agonist	pAkt inh	TSHR antagonist
CCN(CCCNC(=O)Cn1ncc2c([nH]c3ccc(C)cc32)c1=O)c1ccccc1	-24	u	7%	5%	i	8
O=C(CCN1CCCCO1)N1CCCC(N2CCN(c3ccc(F)cc3)CC2)C1 (stereo unspecified)	18	u	5%	2%	i	3
Cc1ccccc1-c1n[nH]c(=S)o1	9	u	40%	16µM*	-102%*	71
CCCCOc1ccc(-n2nc(C)cc2C)nn1	-3	-6%	-5%	-1%	-101%*	10
COC(=O)C(Nc1ccccc1Cl)(c1cc(C)c(O)c(C)c1)C(F)(F)F (stereo unspecified)	-64*	u	-8%	8%	i	-15
NC(=S)NN=Cc1nccc2ccccc12	-76*	6%	-4%	x	i	x
COc1ccc(C(F)(F)F)cc1N/C=C/c1nnnn1-c1ccc(C)cc1	-3	9%	-12%	-2%	i	-14
O=C(NCc1cccs1)Nc1cccs1	-7	-17%	6%	0%	-114%*	13
Cc1nc2ccc(S(=O)(=O)Nc3cccc(-c4nc5cccnc5s4)c3C)cc2s1	-27	12%	35µM*	2%	i	-33
CN1/C(=C/C(=O)c2ccc(Cl)cc2)Sc2cc3c(cc21)OCO3	-19	-76%	32µM*	3%	i	-7
CCCCC(=O)Nc1cccc(NC(=O)CC)c1	-7	-6%	-7%	1%	i	3
O=C1c2ccc([N+](=O)[O-])cc2C(=O)N1c1ccc([N+](=O)[O-])cn1	-2	7%	1%	x	i	x
COc1ccccc1NC(=O)N1CCCC(CNC(=O)c2ccccc2Cl)C1 (stereo unspecified)	11	-4%	45µM*	1%	i	-8
CSc1ccccc1NC(=O)c1c(Br)cnn1C	-9	-17%	7%	1%	-122%*	-1
CC(=O)N1CCCc2cc(S(=O)(=O)N3CCCC(C(=O)N4CCN(c5ccccc5)CC4)C3)ccc21 (stereo unspecified)	-4	-3%	35µM*	-1%	i	12
N#C/C(=C\c1ccc(Cl)cc1)c1nc2ncccc2[nH]1	2	-39%	14%	0%	-105%*	-10
CCOC(=O)c1cnc2ccc(OCC)cc2c1NCc1cccnc1	-13	-9%[15.4 µM]	u	1%	i	-3
Cc1ncc(CO)c2c1Oc1nc(-c3ccccc3)nc(SCC(=O)N(C)c3ccccc3)c1C2	x	x	x	0%	x	34
Cc1cc(C)c2cc(C(=O)N3CCN(c4ncccc4C(F)(F)F)CC3)[nH]c2c1	-17	u	-3%	-1%	i	-5
CC1(C)Cc2ccccc2-c2nnc(SCc3ccccc3)n21	-25	-61%	-19%	0%	i	-11
CCOC(=O)c1ccc(N/C=C\C(=O)c2cccc(OC)c2)cc1	x	u	7%	0%	i	-5

Screening data (PubChem)
